Measurements published in publication PMC5540273 (PLoS ONE, 2017).

tested on: T1, JNK1; conditions: concentration: 1 μM,replicates: in singlicate; n = 1
T1 construct: gene MAPK8
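Also: KINOMEscan kinase panel screen.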

Row | Structure (SMILES) | %Inh [%]
1 | COc1ccc(Nc2nccc(N3CCC(NC(=O)c4cccc(C#N)c4)C3)n2)cc1 (stereo not shown) [GSK1379730] | 15
2 | Cl.c1ccc(Oc2ccc(Nc3ccnc4cc(-c5ccc(CN6CCNCC6)o5)ccc34)cc2)nc1 [GW567142] | 0
3 | O=C(Nc1ccc(Oc2ccc3nc(NC(=O)C4CC4)cn3n2)c(F)c1)c1cccn(-c2ccccc2)c1=O | 0
4 | Cl.Cl.NC[C@H](CC1CCCCC1)NC(=O)c1ccc(-c2ccnc3[nH]ccc23)s1 [GSK1581428] | 18
5 | COC(=O)Nc1nc2cc(Oc3ccc(NC(=O)Nc4cc(C(F)(F)F)ccc4Cl)cc3)ccc2[nH]1.Cl [GW697465] | 20
6 | CC(C(=O)NC1CCN(c2ccnc(Nc3ccc(F)cc3)n2)C1)c1ccc(Cl)cc1 (stereo not shown) [GSK1379713] | 2
7 | O=C(NCC1CC1)c1ccc(-c2cc(C(=O)NC3CC3)ccc2F)cc1 [GW810445] | 0
8 | CCN1CCN(CCCC(=O)Nc2n[nH]c3nc(-c4ccc(O)cc4)c(Br)cc23)CC1 [SB-731579] | 55
9 | Cc1nnc(-c2ccc3occ(-c4ccc(S(C)=O)cc4)c3n2)o1 (stereo not shown) | 0
10 | CC(C)S(=O)(=O)N1CCN(Cc2ccc3c(c2)nc(NC(=O)c2ccsc2)n3C[C@H](O)c2ccccc2)CC1 [GW635815] | 19
11 | Cn1ccc2ncnc(Oc3ccc(NC(=O)Nc4cccc(C(F)(F)F)c4)c(Cl)c3)c21 | 9
12 | Cn1ccc2ncnc(Oc3ccc(NC(=O)Nc4ccnc(C(F)(F)F)c4)c(Cl)c3)c21 | 0
13 | Cc1cccc2c(-c3ccncc3)c(-c3ccc(F)cc3)nn12.Cl [GW461487] | 48
14 | Cc1ccc2c(-c3ccnc(Nc4ccc(C(F)(F)F)cc4)n3)cnn2n1 [GW819776] | 91.5
15 | Cc1n[nH]c2cc(Nc3ccnc(Nc4cccc(CN5CCOCC5)c4)n3)ccc12 [GW682569] | 96.2
16 | CCn1c(-c2nonc2N)nc2cncc(Br)c21 [SB-738004] | 0
17 | CN1CCN(CCCNc2nccc(-c3c(-c4ccc(F)cc4)nn4cc(C(N)=O)ccc34)n2)CC1 [GW622475] | 92.1
18 | Nc1nccc(-c2ccc3c(N)n[nH]c3c2)n1 [GSK1034945] | 20
19 | Cc1ccc(C(=O)Nc2ccc(Oc3ccc4nc(NC(=O)C5CC5)cn4c3)c(F)c2)c(=O)n1-c1ccccc1 | 0
20 | Cn1ccc2ncnc(Oc3ccc(NC(=O)Nc4cncc(C(F)(F)F)c4)c(Cl)c3)c21 | 0
21 | NC(=O)Nc1sc(-c2ccc(F)cc2)cc1C(N)=O [GW789449] | 55
22 | Cn1ccc2ncnc(Oc3ccc(NC(=O)Nc4cc(C(C)(C)C)on4)c(Cl)c3)c21 | 12
23 | COC(=O)c1cccc(NC(=O)NC2CCN(c3ccnc(Nc4cc(OC)c(OC)c(OC)c4)n3)C2)c1 (stereo not shown) [GSK1379767] | 16
24 | O=C(Nc1ccccc1)c1cccc(Oc2ccc3nccn3n2)c1 | 8

tested on: T2, JNK2; conditions: concentration: 1 μM,replicates: in singlicate; n = 1
T2 construct: gene MAPK9

Row | Structure (SMILES) | %Inh [%]
25 | Cn1ccc2ncnc(Oc3ccc(NC(=O)Nc4cnn(C(C)(C)C)c4)c(Cl)c3)c21 | 10
26 | COc1cc2ncn(-c3cc(OCC4CCCCC4)c(C(N)=O)s3)c2cc1OC [GSK204559] | 27
27 | COc1cccc(CNC(=O)NC2CCN(c3ccnc(Nc4cc(OC)c(OC)c(OC)c4)n3)C2)c1 (stereo not shown) [GSK1379765] | 9
28 | Cn1ccc2ncnc(Oc3ccc(NC(=O)Nc4cccc(C(F)(F)F)c4)c(F)c3)c21 | 0
29 | CNC(=O)c1ccccc1Nc1nc(Nc2cccc(CS(C)(=O)=O)c2)ncc1C.O=CO [GSK1520489] | 99.7
30 | C[C@@H](Oc1cc(-n2cnc3cc(-c4cnn(C)c4)ccc32)sc1C(N)=O)c1ccccc1Cl [GSK580432] | 31
31 | COc1cc(Nc2nccc(N3CCC(NC(=O)c4cccc(C#N)c4)C3)n2)cc(OC)c1OC (stereo not shown) [GSK1379751] | 15
32 | Cc1ccn2nc(-c3ccc(F)cc3)c(-c3ccncc3)c2c1.Cl [GW457859] | 91.4
33 | CN1CCN(CCNc2nc3cc(Oc4ccc(NC(=O)Nc5cc(C(F)(F)F)ccc5F)cc4)ccc3[nH]2)CC1.Cl.Cl [GW768504] | 0
34 | NC(=O)c1ccc(-c2cc3ncnc(SCC(=O)O)c3s2)cc1 | 0
35 | CC(=O)c1c(-c2ccncc2)[nH]c(-c2ccncc2)c1C [GW493036] | 8
36 | O=C(Nc1cccc(C(F)(F)F)c1)c1cccc(Oc2ccc3nccn3n2)c1 | 0
37 | CC(=O)Nc1nc2cnc(Nc3cc(NC(=O)c4cccc(CC(C)(C)C#N)c4)ccc3C)nc2s1 | 41
38 | COc1ccc(Nc2nccc(N3CCC(NC(=O)c4cccc(C#N)c4)C3)n2)cc1 (stereo not shown) [GSK1379730] | 16
39 | Cl.c1ccc(Oc2ccc(Nc3ccnc4cc(-c5ccc(CN6CCNCC6)o5)ccc34)cc2)nc1 [GW567142] | 3
40 | O=C(Nc1ccc(Oc2ccc3nc(NC(=O)C4CC4)cn3n2)c(F)c1)c1cccn(-c2ccccc2)c1=O | 0
41 | Cl.Cl.NC[C@H](CC1CCCCC1)NC(=O)c1ccc(-c2ccnc3[nH]ccc23)s1 [GSK1581428] | 11
42 | COC(=O)Nc1nc2cc(Oc3ccc(NC(=O)Nc4cc(C(F)(F)F)ccc4Cl)cc3)ccc2[nH]1.Cl [GW697465] | 61
43 | CC(C(=O)NC1CCN(c2ccnc(Nc3ccc(F)cc3)n2)C1)c1ccc(Cl)cc1 (stereo not shown) [GSK1379713] | 0

Row | Structure (SMILES) | %Inh [%]
44 | O=C(NCC1CC1)c1ccc(-c2cc(C(=O)NC3CC3)ccc2F)cc1 [GW810445] | 0
45 | CCN1CCN(CCCC(=O)Nc2n[nH]c3nc(-c4ccc(O)cc4)c(Br)cc23)CC1 [SB-731579] | 38
46 | Cc1nnc(-c2ccc3occ(-c4ccc(S(C)=O)cc4)c3n2)o1 (stereo not shown) | 0
47 | CC(C)S(=O)(=O)N1CCN(Cc2ccc3c(c2)nc(NC(=O)c2ccsc2)n3C[C@H](O)c2ccccc2)CC1 [GW635815] | 10
48 | Cn1ccc2ncnc(Oc3ccc(NC(=O)Nc4cccc(C(F)(F)F)c4)c(Cl)c3)c21 | 0
49 | Cn1ccc2ncnc(Oc3ccc(NC(=O)Nc4ccnc(C(F)(F)F)c4)c(Cl)c3)c21 | 0
50 | Cc1cccc2c(-c3ccncc3)c(-c3ccc(F)cc3)nn12.Cl [GW461487] | 90
51 | Cc1ccc2c(-c3ccnc(Nc4ccc(C(F)(F)F)cc4)n3)cnn2n1 [GW819776] | 53
52 | Cc1n[nH]c2cc(Nc3ccnc(Nc4cccc(CN5CCOCC5)c4)n3)ccc12 [GW682569] | 58
53 | CCn1c(-c2nonc2N)nc2cncc(Br)c21 [SB-738004] | 0
54 | CN1CCN(CCCNc2nccc(-c3c(-c4ccc(F)cc4)nn4cc(C(N)=O)ccc34)n2)CC1 [GW622475] | 99.6
55 | Nc1nccc(-c2ccc3c(N)n[nH]c3c2)n1 [GSK1034945] | 10
56 | Cc1ccc(C(=O)Nc2ccc(Oc3ccc4nc(NC(=O)C5CC5)cn4c3)c(F)c2)c(=O)n1-c1ccccc1 | 0
57 | Cn1ccc2ncnc(Oc3ccc(NC(=O)Nc4cncc(C(F)(F)F)c4)c(Cl)c3)c21 | 0
58 | NC(=O)Nc1sc(-c2ccc(F)cc2)cc1C(N)=O [GW789449] | 0
59 | Cn1ccc2ncnc(Oc3ccc(NC(=O)Nc4cc(C(C)(C)C)on4)c(Cl)c3)c21 | 48
60 | COC(=O)c1cccc(NC(=O)NC2CCN(c3ccnc(Nc4cc(OC)c(OC)c(OC)c4)n3)C2)c1 (stereo not shown) [GSK1379767] | 20
61 | O=C(Nc1ccccc1)c1cccc(Oc2ccc3nccn3n2)c1 | 1
